Measured values reported in PubChem BioAssay (Tox21).
Records with an inconclusive call do not appear. Where a call stands in place of a potency, no number is given. A number with no mark means an inactive call. The source made the active and inactive calls. Unless noted, the call rests on the fitted dose curve; in most records, active means well fitted curve in the direction sought with a large enough effect in the repeat runs; inconclusive means weak or mixed curves; inactive means no such curve, though single readings can be large; an effect the other way counts as inactive or inconclusive.

Assays:
[1] = qHTS assay to identify small molecule antagonists of the estrogen related receptor (ERR) signaling pathway from Tox21 library - cell viability counter screen (AID 1224834); details: ERR reporter cells viability, CellTiter-Fluor, 17.5 h; series mostly up to 92.4 µM; further: nearly all actives have a fitted effect of over 30% in size; further: potency means the concentration at half of the fitted maximal effect
Outline: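 ERR cells, 2,000/well; 6 h settle at 37 C/5% CO2; pin-tool compound transfer in DMSO; 17.5 h at 37 C; CellTiter-Fluor, 30 min; fluorescence intensity.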

[2] = qHTS assay to identify small molecule agonists of the constitutive androstane receptor (CAR) signaling pathway - cell viability counter screen (AID 1224836); details: HepG2-CYP2B6-hCAR viability, CellTiter-Fluor, 23 h, PK11195 added to every well; series mostly up to 92.4 µM; further: nearly all actives have a fitted effect of over 45% in size
Outline: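 23 h treatment, 37 C, 5% CO2. Cell line: HepG2 stably expressing hCAR with a CYP2B6-2.2kb construct. Co-treatment: PK11195, 0.75 uM final. Read-out: CellTiter-Fluor fluorescence intensity.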

[3] = qHTS assay to identify small molecule antagonists of the constitutive androstane receptor (CAR) signaling pathway - cell viability counter screen (AID 1224837); details: HepG2-CYP2B6-hCAR viability, CellTiter-Fluor, 23 h, co-treated with 50 nM CITCO; series mostly up to 92.4 µM; further: nearly all actives have a fitted effect of over 45% in size
Outline: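 Viability was measured with CellTiter-Fluor in a HepG2 line carrying stably transfected hCAR and a CYP2B6-2.2kb construct. Cells were exposed for 23 hr at 37 C to 15 compound concentrations with 50 nM CITCO as agonist.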

[4] = target: Nuclear receptor subfamily 1 group I member 3 (Homo sapiens) (UniProt Q14994); experiment: qHTS assay to identify small molecule antagonists of the constitutive androstane receptor (CAR) signaling pathway (AID 1224838); details: HepG2-CYP2B6-hCAR luciferase, CITCO-stimulated, 24 h; series mostly up to 92.4 µM;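 further: HepG2 cells stably expressing hCAR with CYP2B6 luciferase reporter stimulated by CITCO; nearly all actives have a fitted effect of over 40% in size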; further: potency means the concentration at half of the fitted maximal effect
Outline: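 Antagonist mode used CITCO at a final 50 nM to activate CAR in human hepatoma HepG2 cells carrying stable hCAR and a 2.2 kb CYP2B6 promoter-luciferase construct. Compounds were tested at 15 concentrations over 24 h, with luminescence as the end point.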

[5] = target: Nuclear receptor subfamily 1 group I member 3 (Homo sapiens) (UniProt Q14994); experiment: qHTS assay to identify small molecule agonists of the constitutive androstane receptor (CAR) signaling pathway (AID 1224839); details: HepG2 hCAR CYP2B6-luciferase, agonist mode, 24 h; series mostly up to 92.4 µM; further: nearly all actives have a fitted effect of over 15% in size; further: potency means the concentration at half of the fitted maximal effect
Outline: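 Compounds tested at 15 concentrations on HepG2 cells stably harbouring hCAR and CYP2B6-2.2kb reporter constructs, co-treated with PK11195 (0.75 uM final), 24 h at 37 C; luminescent reporter signal quantified.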

[6] = qHTS assay to identify small molecule antagonists of the estrogen related receptor signaling pathway with the pleiotropic PPARgamma coactivator (PGC) from Tox21 10K library - cell viability counter screen (AID 1224840; active means well fitted cell-killing curve with a large enough effect in the repeat runs, not every such curve was filed as active; further: nearly all actives have a fitted effect of over 40% in size); details: PGC/ERR reporter cells viability, CellTiter-Fluor, 17.5 h; series mostly up to 92.4 µM
Outline: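 Multiplexed viability counter screen in the PGC/ERR cell line: cells treated with DMSO-dissolved compounds for 17.5 hours at 37 C, then viability measured as CellTiter-Fluor fluorescence.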

[7] = qHTS assay to identify small molecule antagonists of the estrogen related receptor signaling pathway with the pleiotropic PPARgamma coactivator (PGC) from Tox21 10K library (AID 1224841; call rule not given here; further: actives are mostly falling curves and most rising ones were filed inactive; nearly all actives have a fitted effect of over 50% in size); details: PGC/ERR reporter cell line, ONE-Glo luciferase, 18 h; series mostly up to 92.4 µM
Outline: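 Steps: plate 2,000 PGC/ERR cells per well; incubate 6 h at 37 C with 5% CO2; transfer compounds from DMSO stocks by pin tool; incubate 18 h at 37 C; add One-Glo; measure luminescence 30 min later.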

[8] = qHTS assay to identify small molecule agonists of the estrogen related receptor signaling pathway with the pleiotropic PPARgamma coactivator (PGC) from Tox21 10K library (AID 1224842); details: PGC/ERR reporter cell line, luciferase ONE-Glo, 18 h; series mostly up to 92.4 µM; further: nearly all actives have a fitted effect of over 15% in size
Outline: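 Luminescence from One-Glo (30 min, room temperature) measured after PGC/ERR cells had 18 h at 37 C with pinned compound (23 nL in DMSO). Cells had been seeded at 2,000 per well and pre-incubated 6 h.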

[9] = target: Thyrotropin receptor (Homo sapiens) (UniProt P16473); experiment: qHTS assay to identify small molecule agonists of the thyroid stimulating hormone receptor (TSHR) signaling pathway (AID 1224843; calls by dose curve; further: nearly all actives have a fitted effect of over 45% in size); details: TSHR-HEK293 cells, cAMP HTRF, agonist mode, 30 min; series mostly up to 92.4 µM
Outline: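 A cell-based cAMP HTRF format was run in TSHR-transfected HEK293 cells, 800 per well. Treatment: 30 min, room temperature. Detection: 1 h with labelled cAMP and anti-cAMP cryptate. Concentration-response over 15 points, three replicates.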

[10] = target: Luciferin 4-monooxygenase (Photinus pyralis) (UniProt P08659); experiment: qHTS assay to identify small molecule inhibitors of firefly luciferase (AID 1224835); further: nearly all actives have a fitted effect of over 25% in size; details: purified P. pyralis luciferase, luminescence inhibition; series mostly up to 115 µM
Outline: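 Inhibition of purified Photinus luciferase is measured by luminescence. Substrate levels (D-luciferin, ATP) sit at their KM values. Each compound is tested in a concentration series.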

Chain of Luciferin 4-monooxygenase (Photinus pyralis) (P08659 whole entry, looked up): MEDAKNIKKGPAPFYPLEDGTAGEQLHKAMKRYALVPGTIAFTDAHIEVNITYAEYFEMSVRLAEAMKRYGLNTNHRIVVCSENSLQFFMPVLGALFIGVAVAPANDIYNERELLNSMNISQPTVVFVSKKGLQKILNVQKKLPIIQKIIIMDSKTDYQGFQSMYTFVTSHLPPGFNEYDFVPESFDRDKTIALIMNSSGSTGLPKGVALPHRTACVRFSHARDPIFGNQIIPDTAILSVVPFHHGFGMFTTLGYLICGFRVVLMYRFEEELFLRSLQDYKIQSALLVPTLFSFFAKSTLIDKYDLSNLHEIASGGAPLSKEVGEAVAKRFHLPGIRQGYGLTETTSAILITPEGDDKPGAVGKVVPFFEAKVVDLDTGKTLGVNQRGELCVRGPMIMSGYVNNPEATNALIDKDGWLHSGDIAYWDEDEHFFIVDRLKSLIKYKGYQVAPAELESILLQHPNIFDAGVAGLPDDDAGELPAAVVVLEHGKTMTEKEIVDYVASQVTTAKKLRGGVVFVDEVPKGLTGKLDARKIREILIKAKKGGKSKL
Chain of Thyrotropin receptor (Homo sapiens) (P16473 whole entry, looked up): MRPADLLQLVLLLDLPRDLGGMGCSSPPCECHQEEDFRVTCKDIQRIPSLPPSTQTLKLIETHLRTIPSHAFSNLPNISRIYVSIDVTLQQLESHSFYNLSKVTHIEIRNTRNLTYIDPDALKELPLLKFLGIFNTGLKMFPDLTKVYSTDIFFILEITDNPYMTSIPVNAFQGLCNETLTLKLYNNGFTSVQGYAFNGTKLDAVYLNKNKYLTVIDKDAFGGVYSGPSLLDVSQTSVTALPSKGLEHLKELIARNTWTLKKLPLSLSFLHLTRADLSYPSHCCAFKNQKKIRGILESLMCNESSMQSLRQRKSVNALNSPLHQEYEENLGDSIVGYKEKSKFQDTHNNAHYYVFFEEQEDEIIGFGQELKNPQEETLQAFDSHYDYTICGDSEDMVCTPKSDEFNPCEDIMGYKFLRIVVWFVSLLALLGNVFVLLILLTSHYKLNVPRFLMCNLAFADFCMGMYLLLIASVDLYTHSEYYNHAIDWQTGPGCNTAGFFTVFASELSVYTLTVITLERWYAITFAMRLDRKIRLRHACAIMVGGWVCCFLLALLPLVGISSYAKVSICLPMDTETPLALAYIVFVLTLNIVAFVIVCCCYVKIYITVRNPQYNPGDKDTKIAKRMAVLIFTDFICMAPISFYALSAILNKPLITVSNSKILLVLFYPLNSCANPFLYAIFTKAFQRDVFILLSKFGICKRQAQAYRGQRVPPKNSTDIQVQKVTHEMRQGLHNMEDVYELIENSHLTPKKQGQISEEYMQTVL
Chain of Nuclear receptor subfamily 1 group I member 3 (Homo sapiens) (Q14994 whole entry, looked up): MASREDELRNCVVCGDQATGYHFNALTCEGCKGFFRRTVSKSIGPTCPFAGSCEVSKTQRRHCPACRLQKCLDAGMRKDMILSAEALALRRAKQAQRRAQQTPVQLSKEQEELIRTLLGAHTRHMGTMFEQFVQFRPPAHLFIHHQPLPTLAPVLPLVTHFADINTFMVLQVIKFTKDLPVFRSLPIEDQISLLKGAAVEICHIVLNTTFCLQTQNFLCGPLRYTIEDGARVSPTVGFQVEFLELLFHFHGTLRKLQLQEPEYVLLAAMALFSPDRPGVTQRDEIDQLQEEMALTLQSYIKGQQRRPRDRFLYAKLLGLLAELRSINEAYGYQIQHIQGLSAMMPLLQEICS

Structure (SMILES): CO[Si](C)(OC)c1ccccc1
- Potency [1]: inactive
- outcome [2]: inactive
- outcome [3]: inactive
- Potency [4]: inactive
- Potency [5]: inactive
- outcome [6]: inactive
- Potency [7]: inactive
- Potency [8]: inactive
- Potency [9]: inactive

Structure (SMILES): CC(N)C12CC3CC(CC(C3)C1)C2 (stereo unspecified)
- Potency [1]: inactive
- Potency [10]: inactive
- outcome [6]: inactive
- Potency [9]: inactive

Structure (SMILES): CCOc1ccccc1OCC
- Potency [1]: inactive
- Potency [10]: inactive
- outcome [2]: inactive
- outcome [6]: inactive
- Potency [7]: inactive
- Potency [8]: inactive
- Potency [9]: inactive

Structure (SMILES): CC(C)COC(=O)c1ccc(N)cc1
- Potency [1]: inactive
- outcome [2]: inactive
- outcome [3]: inactive
- Potency [4]: inactive
- outcome [6]: inactive
- Potency [7]: inactive
- Potency [9]: inactive

Structure (SMILES): C=C[Si](OC(C)=O)(OC(C)=O)OC(C)=O
- Potency [1]: inactive
- Potency [10]: inactive
- outcome [2]: inactive
- Potency [5]: inactive
- outcome [6]: inactive

Structure (SMILES): Nc1ccn([C@@H]2O[C@H](CO)[C@@H](O)C2(F)F)c(=O)n1
- Potency [1]: inactive
- outcome [2]: inactive
- outcome [3]: inactive
- Potency [4]: 596 nM (active)
- Potency [5]: inactive
- outcome [6]: inactive
- Potency [9]: inactive

Structure (SMILES): CCC(=O)OCc1ccccc1
- Potency [1]: inactive
- Potency [10]: inactive
- outcome [2]: inactive
- outcome [6]: inactive
- Potency [9]: inactive

Structure (SMILES): CC1=C(C/C=C(\C)CCC[C@H](C)CCC[C@H](C)CCCC(C)C)C(=O)c2ccccc2C1=O
- Potency [1]: inactive
- Potency [10]: inactive
- outcome [2]: inactive
- Potency [5]: inactive
- outcome [6]: inactive
- Potency [7]: inactive
- Potency [8]: inactive
- Potency [9]: inactive

Structure (SMILES): CCOC(=O)COc1cc(-n2ncc(C(F)(F)F)c(C)c2=O)c(F)cc1Cl
- Potency [1]: inactive
- outcome [2]: inactive
- outcome [3]: inactive
- Potency [5]: inactive
- outcome [6]: inactive

Structure (SMILES): CCCCOC(=O)CCC(C)=O
- Potency [1]: inactive
- outcome [2]: inactive
- outcome [3]: inactive
- Potency [4]: inactive
- Potency [5]: inactive
- outcome [6]: inactive
- Potency [9]: inactive

Structure (SMILES): O=S(=O)(O)c1cccc2ccccc12
- Potency [1]: inactive
- Potency [10]: inactive
- outcome [2]: inactive
- outcome [6]: inactive
- Potency [7]: inactive
- Potency [8]: inactive

Structure (SMILES): C1CCC2=NCCCN2CC1
- Potency [1]: inactive
- outcome [2]: inactive
- outcome [3]: inactive
- Potency [4]: inactive
- Potency [5]: inactive
- outcome [6]: inactive
- Potency [9]: inactive

Structure (SMILES): Clc1cc(Cl)cc(Cl)c1
- Potency [1]: inactive
- outcome [2]: inactive
- outcome [3]: inactive
- Potency [4]: inactive
- Potency [5]: inactive
- outcome [6]: inactive
- Potency [7]: inactive
- Potency [8]: inactive
- Potency [9]: inactive

Structure (SMILES): Cc1ncc([C@@H](CCCCCCc2ccc3c(n2)NCCC3)CC(=O)O)cn1
- Potency [1]: 109 nM (active)
- Potency [10]: inactive
- outcome [2]: inactive
- outcome [6]: inactive

Structure (SMILES): CCC(C(=O)NC(=O)NC(C)=O)c1ccccc1 (stereo unspecified)
- Potency [1]: inactive
- outcome [2]: inactive
- outcome [3]: inactive
- Potency [4]: inactive
- Potency [5]: inactive
- outcome [6]: inactive
- Potency [7]: inactive
- Potency [8]: inactive
- Potency [9]: inactive

Structure (SMILES): CCOC(=O)C(=O)CCCCCCl
- Potency [1]: inactive
- outcome [2]: inactive
- outcome [3]: inactive
- Potency [4]: inactive
- Potency [5]: inactive
- outcome [6]: inactive
- Potency [9]: inactive

Structure (SMILES): CC(=O)O[C@@]12CO[C@@H]1C[C@H](O)[C@@]1(C)C(=O)[C@H](O)C3=C(C)[C@@H](OC(=O)[C@H](O)[C@@H](NC(=O)OC(C)(C)C)c4ccccc4)C[C@@](O)([C@@H](OC(=O)c4ccccc4)[C@H]21)C3(C)C
- Potency [1]: 66.8 nM (active)
- Potency [10]: inactive
- outcome [2]: inactive
- outcome [6]: inactive

Structure (SMILES): CC(=O)c1ccc2ccccc2c1
- Potency [1]: inactive
- outcome [2]: inactive
- outcome [3]: inactive
- Potency [4]: inactive
- Potency [5]: inactive
- outcome [6]: inactive

Structure (SMILES): CN1[C@@H]2CC[C@H]1CC(OC(=O)C(O)c1ccccc1)C2 (stereo partly specified)
- Potency [1]: inactive
- Potency [10]: inactive
- outcome [2]: inactive
- Potency [5]: inactive
- outcome [6]: inactive
- Potency [8]: inactive
- Potency [9]: inactive

Structure (SMILES): Nc1ccccn1
- Potency [1]: inactive
- outcome [2]: inactive
- outcome [3]: inactive
- Potency [4]: inactive
- Potency [5]: inactive
- outcome [6]: inactive

Structure (SMILES): CO[C@@]1(NC(=O)C(C(=O)O)c2ccc(O)cc2)C(=O)N2C(C(=O)O)=C(CSc3nnnn3C)CO[C@@H]21 (stereo partly specified)
- Potency [1]: inactive
- outcome [2]: inactive
- outcome [3]: inactive
- Potency [4]: inactive
- Potency [5]: inactive
- outcome [6]: inactive
- Potency [7]: inactive
- Potency [8]: inactive
- Potency [9]: inactive

Structure (SMILES): CC(CO)(CO)[N+](=O)[O-]
- Potency [1]: inactive
- Potency [10]: inactive
- outcome [2]: inactive
- outcome [6]: inactive
- Potency [9]: inactive

Structure (SMILES): CCCc1nn(C)c2c(=O)[nH]c(-c3cc(S(=O)(=O)N4CCN(C)CC4)ccc3OCC)nc12
- Potency [1]: inactive
- outcome [2]: inactive
- outcome [3]: inactive
- Potency [4]: inactive
- Potency [5]: inactive
- outcome [6]: inactive
- Potency [9]: inactive

Structure (SMILES): CN(C)CCCCCCN(C)C
- Potency [1]: inactive
- outcome [2]: inactive
- outcome [3]: inactive
- Potency [4]: inactive
- Potency [5]: inactive
- outcome [6]: inactive
- Potency [8]: inactive
- Potency [9]: inactive

Structure (SMILES): CCOC(=O)c1cnc2c(cnn2CC)c1NN=C(C)C
- Potency [1]: inactive
- outcome [2]: inactive
- outcome [3]: inactive
- Potency [4]: inactive
- Potency [5]: inactive
- outcome [6]: inactive

Structure (SMILES): COC(=O)Nc1ccc(Cl)c(Cl)c1
- Potency [1]: inactive
- outcome [2]: inactive
- outcome [3]: inactive
- Potency [4]: inactive
- Potency [5]: 60.8 µM (active)
- outcome [6]: inactive
- Potency [9]: inactive

Structure (SMILES): C1CCC2(CCCCO2)OC1
- Potency [1]: inactive
- outcome [2]: inactive
- outcome [3]: inactive
- Potency [4]: inactive
- Potency [5]: inactive
- outcome [6]: inactive
- Potency [9]: inactive

Structure (SMILES): O=S(=O)(O)c1cccc(S(=O)(=O)O)c1
- Potency [1]: inactive
- outcome [2]: inactive
- outcome [3]: inactive
- Potency [4]: inactive
- Potency [5]: inactive
- outcome [6]: inactive
- Potency [8]: inactive
- Potency [9]: inactive
